# Data: the supplement of paper PMC9694430
# Tests used:
# Experiment in all cases: thermal shift delta Tm vs DMSO control; higher = stronger stabilization (binding)
# Details in all cases: 12.5 µM; protein concentration 2 µM
# [1] = tested on: LOC_OS01G57100-cb003
# Procedure, shortened: (§1)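 Compounds dissolved in DMSO were added to purified rice kinase domain constructs, which had been expressed in E. coli, for differential scanning fluorimetry. Each well held 19.5 μl of 2 μM kinase in 100 mM potassium phosphate pH 7.5, 150 mM NaCl, 10% glycerol and 5 × SYPRO Orange. Fluorescence was followed from 25°C to 95°C at a rate of 0.05°C/s. Shifts in Boltzmann-fitted melting temperature are triplicate means relative to DMSO-only protein.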
# [2] = tested on: LOC_OS01G60330-cb001
# Procedure, shortened: as §1
# [3] = tested on: LOC_OS01G60700-cb002
# Procedure, shortened: as §1
# [4] = tested on: LOC_OS01G63280-cb003
# Procedure, shortened: as §1
# [5] = tested on: LOC_OS01G67340-cb003
# Procedure, shortened: as §1
# [6] = tested on: LOC_OS01G70970-cb002
# Procedure, shortened: as §1
# [7] = tested on: LOC_OS02G07810-cb001
# Procedure, shortened: as §1
# [8] = tested on: LOC_OS02G08530-cb003
# Procedure, shortened: as §1
# [9] = tested on: LOC_OS02G14120-cb001
# Procedure, shortened: as §1
# [10] = tested on: LOC_OS02G17970-cb001
# Procedure, shortened: as §1
# [11] = tested on: LOC_OS02G45750-cb003
# Procedure, shortened: as §1
# [12] = tested on: LOC_OS02G54510-cb004
# Procedure, shortened: as §1
# [13] = tested on: LOC_OS03G04050-cb001
# Procedure, shortened: as §1
# [14] = tested on: LOC_OS03G12390-cb001
# Procedure, shortened: as §1
# [15] = tested on: LOC_OS03G27990-cb004
# Procedure, shortened: as §1
# [16] = tested on: LOC_OS03G50450-cb001
# Procedure, shortened: as §1
# [17] = tested on: LOC_OS03G50810-cb003
# Procedure, shortened: as §1
# [18] = tested on: LOC_OS04G35114-cb001
# Procedure, shortened: as §1
# [19] = tested on: T1, LOC_OS04G38480-cb003
# T1 sequence (whole entry): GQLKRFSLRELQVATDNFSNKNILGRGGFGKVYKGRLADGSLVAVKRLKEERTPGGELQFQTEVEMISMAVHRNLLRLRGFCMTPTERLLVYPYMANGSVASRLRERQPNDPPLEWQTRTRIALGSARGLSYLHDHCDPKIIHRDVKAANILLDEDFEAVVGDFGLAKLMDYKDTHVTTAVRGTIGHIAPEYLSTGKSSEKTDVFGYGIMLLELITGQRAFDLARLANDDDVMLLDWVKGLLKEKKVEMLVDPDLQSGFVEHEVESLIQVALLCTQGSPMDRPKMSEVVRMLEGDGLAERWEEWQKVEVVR
# Procedure, shortened: as §1
# [20] = tested on: T2, LOC_OS04G41100-cb001
# T2 sequence (whole entry): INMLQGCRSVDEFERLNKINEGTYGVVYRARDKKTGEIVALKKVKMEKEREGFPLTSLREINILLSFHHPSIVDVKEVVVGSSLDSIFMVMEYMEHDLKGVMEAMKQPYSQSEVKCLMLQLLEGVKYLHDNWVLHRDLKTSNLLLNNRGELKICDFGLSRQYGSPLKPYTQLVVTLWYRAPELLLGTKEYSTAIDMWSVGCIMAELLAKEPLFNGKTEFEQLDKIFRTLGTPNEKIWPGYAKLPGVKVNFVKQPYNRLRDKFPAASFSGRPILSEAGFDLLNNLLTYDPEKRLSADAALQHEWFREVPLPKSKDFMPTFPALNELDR
# Procedure, shortened: as §1
SMILES,thermal shift delta Tm [1] [°C],thermal shift delta Tm [2] [°C],thermal shift delta Tm [3] [°C],thermal shift delta Tm [4] [°C],thermal shift delta Tm [5] [°C],thermal shift delta Tm [6] [°C],thermal shift delta Tm [7] [°C],thermal shift delta Tm [8] [°C],thermal shift delta Tm [9] [°C],thermal shift delta Tm [10] [°C],thermal shift delta Tm [11] [°C],thermal shift delta Tm [12] [°C],thermal shift delta Tm [13] [°C],thermal shift delta Tm [14] [°C],thermal shift delta Tm [15] [°C],thermal shift delta Tm [16] [°C],thermal shift delta Tm [17] [°C],thermal shift delta Tm [18] [°C],thermal shift delta Tm [19] [°C],thermal shift delta Tm [20] [°C]
CCN1CCN(Cc2ccc(C(=O)Nc3ccc(C)c(Oc4ccc5c(c4)CC(=O)N5)c3)cc2C(F)(F)F)CC1,2.21,1.36,1.34,0.98,1.05,0.43,1.19,0.8,0.22,1.43,1.5,0.41,0.79,0.12,0.67,1.13,0.7,1.2,1.7,0.5
O=C1NC(=O)/C(=C/c2ccc3c(c2)OC(F)(F)O3)S1,2.63,0.63,1.33,0.41,0.47,0.52,1.34,0.96,-0.18,0.93,1.3,0.48,0.81,0.94,0.43,0.55,0.65,0.97,1.58,0.5
Cn1c(=O)c(F)c(Nc2ccc(I)cc2F)c2c(=O)n(C[C@@H](O)CO)cnc21,3.09,1.03,1.02,0.11,0.29,0.22,1.5,0.9,0.98,1.05,1.03,0.28,0.51,0.07,0.21,0.15,0.78,0.35,0.83,0.43
"O=C(c1ccc(F)c(F)c1Nc1ccc(I)cc1F)N1CC(O)([C@@H]2CCCCN2)C1 [Cobimetinib (GDC-0973, RG7420)]",2.49,0.82,1.16,0.52,0.36,0.54,0.48,1.02,1.18,0.97,1.13,0.05,0.77,-0.17,0.68,0.95,0.43,0.76,0.54,0.19
C#Cc1cccc(Nc2ncnc3cc(OCCOC)c(OCCOC)cc23)c1 [Erlotinib],-0.31,-0.11,0.43,-0.09,0.02,0.34,-0.06,0.9,1.45,0.75,4.13,0.7,0.03,2.11,0.02,-0.06,1.07,6.16,1.65,-0.05
Cc1cnc(Nc2ccc(N3CCN(C)CC3)cc2)nc1Nc1cccc(S(=O)(=O)NC(C)(C)C)c1,2.09,2.84,1.28,0.46,1.05,3.63,0.9,3.06,8.37,1.17,2.16,1.6,0.74,3.11,1.77,2.4,3.61,3.61,2.7,0.79
